Measurements published in PubChem BioAssay (NCATS).
Records with an inconclusive call do not appear. Unmarked numbers belong to inactive results. The source made the active and inactive calls. The call rests on the fitted dose curve; in most records, active means well fitted inhibition curve with a large enough effect in the repeat runs; inconclusive means weak or mixed curves; inactive means no such curve, though single readings can be large or run the other way. Where a SMILES comes first, the peptide text is derived from it. The star is where a group is joined. Hexanoyl = CCCCCC(=O)*

Biological target: Cytochrome P450 2C9 (Homo sapiens) (UniProt P11712)
Sequence (P11712 whole entry, looked up): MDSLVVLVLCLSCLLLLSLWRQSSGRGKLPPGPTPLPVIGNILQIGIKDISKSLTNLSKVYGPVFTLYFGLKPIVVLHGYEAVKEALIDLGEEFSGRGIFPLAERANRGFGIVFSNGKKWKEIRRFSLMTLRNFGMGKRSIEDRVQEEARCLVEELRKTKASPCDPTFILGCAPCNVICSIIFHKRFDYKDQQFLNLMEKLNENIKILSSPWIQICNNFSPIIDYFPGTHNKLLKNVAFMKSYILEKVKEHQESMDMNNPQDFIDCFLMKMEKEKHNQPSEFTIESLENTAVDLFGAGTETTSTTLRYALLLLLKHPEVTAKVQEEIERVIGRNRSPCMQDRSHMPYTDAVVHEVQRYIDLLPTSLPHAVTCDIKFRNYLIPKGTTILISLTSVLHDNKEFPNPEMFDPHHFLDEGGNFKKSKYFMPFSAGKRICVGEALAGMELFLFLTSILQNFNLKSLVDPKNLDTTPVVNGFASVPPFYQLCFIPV
Test: Cytochrome P450 family 2 subfamily C member 9 (CYP2C9) small molecule antagonists: luciferase biochemical (cell-free) qHTS assay (AID 1645842); further: nearly all actives have a fitted effect of over 55% in size
Conditions: P450-Glo CYP2C9 enzyme assay, luciferin luminescence; series mostly up to 57.4 µM; activity change, negative = inhibition: at the top concentration
Description: National Center for Advancing Translational Sciences [NCATS] Assay Overview: Cytochrome P450 (CYP) enzymes are membrane-bound hemeproteins that play a key role in metabolism of drugs and xenobiotics. Assaying the effect of chemicals on CYP isozymes is useful to minimize the adverse drug reactions and toxicities in drug development process. Chemical compounds were tested for their effect on CYP enzyme activities by using P450-Glo (TM) screening systems (Promega Corporation, Madison, WI). These systems provide a luminescent method containing proluciferin substrates and are converted to luciferin products by CYP isozymes. The luciferin products formed are detected with a luciferin detection reagent, and the amount of light produced is proportional to CYP activity. P450-Glo (TM) CYP2C9 screening system (Catalog. No. V9790) was used to detect the compounds that interfere in CYP2C9 activity.
Assay Protocol Summary: Two ul of enzyme-substrate mix supplemented with 0.4% Bovine Serum Albumin was dispensed into medium binding white/solid 1536-well plates (Greiner Bio-One North America Inc., Monroe, NC) using a Flying Reagent Dispenser (FRD, Aurora Discovery, San Diego, CA). […] The assay plates were incubated at room temperature for 10 min. Then 2 ul of NADPH regeneration solution was added to each well of the assay plates using an FRD and incubated at 37C for 1 h. The reaction was stopped by adding 4 ul of detection reagent using an FRD and after 20 min incubation at room temperature, the luminescence signal was measured using a ViewLux plate reader (Perkin Elmer, Shelton, CT). Data were expressed as relative luminescence units.
On the % scale 0 is the no-effect control and ±100 the full control effect; potency means the concentration at half of the fitted maximal effect.

Compound | Potency | activity change, negative = inhibition [%]
COc1ccc(CCc2nc3cc(-c4c(C)noc4C)ccc3n2C[C@H](C)N2CCOCC2)cc1Cl | 15.1 µM (active) | 
CCCN(CCN1CCN(c2ccccc2OC)CC1)C1CCc2ncsc2C1 (stereo not given) |  | 4.18
COc1ccc(NC(=O)c2ccc(-c3ccc(C(N)=O)cc3C)cc2)cc1N1CCN(C)CC1 |  | 0.145
NC(=O)[C@@H]1CC[C@H](c2ccc(OCc3ccccc3F)cc2)N1 |  | -17.9
O=C(NC1CCN(CC(F)(F)F)CC1)c1ccc(-c2cccc(F)c2)nc1 |  | 52.5
CCOC(=O)CSc1nc2c(sc3ccccc32)c(=O)n1CCCN1CCCC1 | 13.5 µM (active) | 
CC1(C)Oc2ncnc(N)c2N=C1c1ccc(C2CCC(CC(=O)O)CC2)cc1 (stereo not given) |  | -1.39
CC1(C)CC(NC(=O)C(=O)Nc2ccc(Cl)cc2)CC(C)(C)N1 |  | 4.45
Cc1ccc(-n2nc(C(C)(C)C)cc2NC(=O)Nc2cc(COc3cccnc3)[nH]n2)cc1 | 7.56 µM (active) | 
O=C(OC(C(F)(F)F)C(F)(F)F)N1CCN(Cc2cccc(Oc3ccccc3)c2)CC1 | 19 µM (active) | 
O=C(NC/C=C/CN1CCN(c2cccc(Cl)c2Cl)CC1)c1ccc(-c2ccccn2)cc1 | 10.7 µM (active) | 
NCCCCN(Cc1nc2ccccc2[nH]1)[C@H]1CCCc2cccnc21 | 6.74 µM (active) | 
COc1ccccc1Oc1c(NS(=O)(=O)c2ccc(C)cn2)nc(-c2ccncc2)nc1OC | 26.8 µM (active) | 
COc1cc2nc(=NC(=O)c3cccnc3)n3c(c2cc1OC)NCC3 |  | -3.47
Cc1nc2ccccc2c(-c2ccc3c4c(ccnc24)CCO3)c1[C@H](OC(C)(C)C)C(=O)O |  | -19.1
Cc1cc(C)c2nc(-c3ccccn3)cc(C(=O)Nc3ccc(S(=O)(=O)Nc4onc(C)c4C)cc3)c2c1 | 26.8 µM (active) | 
Cc1nnc(-c2sc(NC(=O)[C@H](C(C)C)n3c(=O)[nH]c4ccccc4c3=O)nc2C)o1 | 9.52 µM (active) | 
Nc1ncnc2c1ncn2[C@H]1O[C@@H](C(=O)N2CCN(CC(=O)Nc3cccc4c3CNC4=O)CC2)[C@H](O)[C@@H]1O |  | 1.03
CCCSc1nc(NC2CC2c2ccc(F)c(F)c2)c2nnn(C3CC(OCCO)C(O)C3O)c2n1 (stereo not given) | 3.79 µM (active) | 
CN1CCc2cc(Cl)c(O)cc2[C@@H](c2cccc3c2OCC3)C1 |  | 5.15

Compound | Potency | activity change, negative = inhibition [%]
CC1(C)[C@H]2C[C@H](C/C=C\CCCC(=O)O)[C@@H](NC(=O)c3csc4ccc(O)cc34)[C@@H]1C2 | 1.34 µM (active) | 
COc1ccc(C(=O)NCc2cc(C(C)C)no2)cc1OC1CCN(C)CC1 |  | 4.6
O=C(Cn1c2ccccc2c2nc3n(c(=O)c21)CCS3)N1CCCC1 |  | -12.6
O=C(O)[C@H](Cc1ccccc1)Oc1ccc(-c2ccccc2)cc1 | 9.52 µM (active) | 
O=C(NCC(=O)N1CCCC1)Nc1ccc2ccccc2c1 |  | 10.9
Cc1nnc(-c2ccc3occ(-c4ccc(S(C)=O)cc4)c3c2)o1 (stereo not given) | 19 µM (active) | 
O=C(/C=C/C=C/c1ccc2c(c1)OCO2)N1CCCCC1 | 10.7 µM (active) | 
CCC(C)C(N)C(=O)NCCN1CCOCC1 (stereo not given) |  | 0.127
CC(C)(C)NS(=O)(=O)c1ccc(-c2ccc3[nH]nc(N)c3c2)cc1 | 13.5 µM (active) | 
CC(C)[C@@](O)(c1ccc2cc(OC(F)F)c(OC(F)F)cc2c1)c1cn[nH]n1 | 1.07 µM (active) | 
O=C(N[C@@H]1CC[C@@H](c2cccc(F)c2F)CN(CC(F)(F)F)C1=O)N1CCC(n2c(=O)[nH]c3ncccc32)CC1 | 12 µM (active) | 
NC(=O)c1ccc(F)c2c1C[C@@H](N(C1CCC1)C1CCC1)CO2 |  | -19.3
CCCCNc1nc(N)c2[nH]c(=O)n(Cc3ccc(OCCN(C)C)nc3)c2n1 |  | -21.7
CC(=O)N[C@H](Cc1c[nH]c2ccccc12)C(=O)OCc1cc(C(F)(F)F)cc(C(F)(F)F)c1 | 1.9 µM (active) | 
CCCCS(=O)(=O)NC(Cc1ccc(OCCCCC2CCNCC2)cc1)C(=O)O (stereo not given) |  | -5.44
CCCC(=O)Nc1cccc(NC(=O)c2ccccc2Br)c1 |  | -12.2
Cc1ccc(C)c(NC(=O)CNS(=O)(=O)c2ccc3[nH]c(=O)oc3c2)c1 |  | 40.9
Cc1c(C)c(NCC(=O)N(C)C2CCN(Cc3ccc(C(N)=O)cc3)CC2)c(C)c(C)c1N | 7.56 µM (active) | 
CCCCCC(=O)N1CCC[C@H]1C(=O)N[C@@H](Cc1ccc(O)cc1)C(=O)OC (Hexanoyl-Pro-Tyr-OMe) | 2.39 µM (active) | 
CCCCOc1nc(N)c2c(n1)N(Cc1cccc(CN3CCCC3)c1)CC(=O)N2 |  | -29.4
